# Activity calls are given as the source filed them.
# Columns and labels:
# [1] = tested on: Human papillomavirus type 1a protein E7 (residues 44-93); test: HPV1a E7 fragment binders on microarrays, primary screen, biochemical, small-molecule microarray, residues 44-93, 635 nm fluorescence (AID 1108); conditions: small-molecule microarray binding, fluorescence 635 nm; higher = more signal;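 note: E7 fragment applied at 1 µg/mL in TBST for 1 h at 4 C; score combines spot fluorescence with its signal to noise ratio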
# [2] = modulators of HCV replicon luciferase signal, primary screen, HCV replication inhibitor project, Huh7 cells, luciferase reporter (AID 1109); conditions: 48 h, higher = more signal;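 note: huh7 hepatoma cells harbouring a luciferase neomycin HCV replicon reporter; luciferase luminescence as measure of HCV replicon replication; test concentration not given here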
# [3] = target: Left-right determination factor 2 (Homo sapiens) (UniProt O00292); test: LEFTY2 binders on small-molecule microarrays, primary screen, biochemical, small-molecule microarray, 635 nm fluorescence scan (AID 1110); conditions: LEFTY2 binding, higher = more signal
# [4] = target: Calmodulin-1 (Homo sapiens) (UniProt P0DP23); test: CALM1 binders on microarrays, EGTA buffer, profiling panel, biochemical, small-molecule microarray, Cy5-labelled CALM1 (AID 1111); conditions: Cy5-CALM1 binding fluorescence, higher = more signal;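 note: labelled calmodulin applied in Tris saline Tween buffer holding calcium plus EGTA and DTT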
# [5] = target: Calmodulin-1 (Homo sapiens) (UniProt P0DP23); test: calcium-bound CALM1 binders on microarrays, profiling panel, artefact control for SMM control-protein annotation, biochemical, small-molecule microarray, Cy5-labelled CALM1, plus calcium (AID 1112); conditions: Cy5-CALM1 binding fluorescence, higher = more signal;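 note: score merges spot fluorescence with signal to noise from triplicate slides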
# [6] = small-molecule microarray binders of probe aWnt5a, primary screen, biochemical, biotinylated probe, 635/667 nm fluorescence (AID 1113); conditions: higher = more signal;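 note: score merges 667 nm fluorescence intensity with signal-to-noise per printed feature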
# [7] = small-molecule microarray binders of probe aShh, primary screen, biochemical, biotinylated probe, 635/667 nm fluorescence (AID 1114); conditions: higher = more signal;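 note: probe is biotin-labelled aShh protein from a stem cell growth factor screen; measures binding of labelled protein to compounds printed on the slide; score merges feature fluorescence at 667 nm with signal-to-noise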
# [8] = small-molecule microarray binders of probe aNog, primary screen, biochemical, biotinylated probe, 635/667 nm fluorescence (AID 1115); conditions: higher = more signal;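 note: probe is biotinylated aNog protein used at 0.15 µg/mL for 1 h at 4 C; z-score combines 667 nm fluorescence of each spot with its signal to noise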
# [9] = target: Torsin-1A-interacting protein 1 (Homo sapiens) (UniProt Q5JTV8); test: LAP1 binders from COS7 cell lysate, primary screen, small-molecule microarray, 635/667 nm fluorescence (AID 1116); conditions: COS7-hLAP1 lysate binding, 635 nm fluorescence, higher = more signal
# [10] = target: Alpha-bungarotoxin (Bungarus multicinctus) (UniProt P60615); test: alpha-bungarotoxin binders on microarray, profiling panel, artefact control for SMM control protein annotation, biochemical, small-molecule microarray, Alexa647 label, 635/667 nm fluorescence (AID 1117); conditions: alpha-BTX-A647 binding fluorescence, higher = more signal
# [11] = target: Albumin (Bos taurus) (UniProt P02769); test: bovine serum albumin binders on microarray, profiling panel, artefact control for SMM control protein annotation, biochemical, small-molecule microarray, Alexa647 label, 635/667 nm fluorescence (AID 1118); conditions: BSA-A647 binding, fluorescence 635 nm, higher = more signal;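 note: score merges 667 nm emission intensity and signal-to-noise per printed compound spot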
# [12] = small-molecule microarray binders of probe aXIP, primary screen, biochemical, NeuroSMM set, 635/667 nm fluorescence (AID 1119); conditions: higher = more signal, called active from +8 up or from −8 down;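 note: probe is the protein aXip251-270 applied at 1 µg/mL to compound-printed slides; binding of probe to printed compounds measured as 667 nm fluorescence plus signal to noise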
# [13] = small-molecule binders of probe aNOTCH3, primary screen, biochemical, small-molecule microarray, 635/667 nm fluorescence (AID 1120); conditions: higher = more signal;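 note: probe is a biotin-tagged antibody raised against NOTCH3 rather than NOTCH3 protein; score merges spot fluorescence near 667 nm with spot signal to noise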
# [14] = small-molecule binders of probe aNOTCH2, primary screen, biochemical, small-molecule microarray, 635/667 nm fluorescence (AID 1121); conditions: higher = more signal;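 note: score merges feature fluorescence read at 667 nm with its signal to noise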
# [15] = target: Carbonic anhydrase 2 (Homo sapiens) (UniProt P00918); test: CAII small-molecule binders, profiling panel, biochemical, small-molecule microarray, Alexa647-labelled CAII (AID 1122); conditions: CAII-A647 binding fluorescence, higher = more signal
# [16] = COS7 lysate on small-molecule microarray, probe aHis, 635 nm (AID 1123); conditions: COS7 cell lysate, fluorescence, higher = more signal;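 note: z-score combines 667nm fluorescence intensity with signal-to-noise per printed compound spot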
# [17] = compound binding in COS7 lysate, probe aLAP1, primary screen, cell lysate, small-molecule microarray (AID 1124); conditions: probe aLAP1, fluorescence, higher = more signal;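 note: lysate comes from COS7 cells expressing LAP1 and is applied at 0.3 µg/mL; score merges spot fluorescence near 667 nm with signal-to-noise over triplicate slides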
# [18] = tested on: Sam68 (KHDRBS1); test: Sam68 small-molecule binders, primary screen, biochemical, small-molecule microarray, 635 nm fluorescence (AID 1125); conditions: small-molecule microarray binding, higher = more signal;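 note: score merges 667 nm channel intensity with signal to noise over triplicate slides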
# [19] = tested on: Chordin-like protein 2 (CHRDL2); test: CHRDL2 small-molecule binders, primary screen, biochemical, small-molecule microarray, 635 nm fluorescence (AID 1126); conditions: small-molecule microarray binding, fluorescence 635 nm; higher = more signal;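 note: printed compound slides probed with Chrdl2 protein at 4 µg/mL for 1 h at 4 C; score merges 667 nm emission intensity with signal to noise over three replicate slides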
# [20] = target: Concanavalin-A (Canavalia ensiformis) (UniProt P02866); test: ConA small-molecule binders, primary screen, artefact control for SMM control protein annotation, biochemical, small-molecule microarray, Alexa647 label, 635 nm (AID 1127); conditions: ConA-A647 binding fluorescence, higher = more signal;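 note: z combines 667 nm emission intensity with signal-to-noise across three replicate slides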
# Concanavalin-A (Canavalia ensiformis), sequence (P02866 whole entry, looked up): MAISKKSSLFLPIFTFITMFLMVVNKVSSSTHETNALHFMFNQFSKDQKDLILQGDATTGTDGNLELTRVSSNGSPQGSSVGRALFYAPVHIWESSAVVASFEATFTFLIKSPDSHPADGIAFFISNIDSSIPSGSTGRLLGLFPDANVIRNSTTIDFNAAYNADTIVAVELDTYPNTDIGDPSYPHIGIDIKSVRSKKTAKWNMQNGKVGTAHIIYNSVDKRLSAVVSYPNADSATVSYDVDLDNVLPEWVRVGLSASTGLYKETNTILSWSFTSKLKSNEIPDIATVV
# Torsin-1A-interacting protein 1 (Homo sapiens), sequence (Q5JTV8 whole entry, looked up): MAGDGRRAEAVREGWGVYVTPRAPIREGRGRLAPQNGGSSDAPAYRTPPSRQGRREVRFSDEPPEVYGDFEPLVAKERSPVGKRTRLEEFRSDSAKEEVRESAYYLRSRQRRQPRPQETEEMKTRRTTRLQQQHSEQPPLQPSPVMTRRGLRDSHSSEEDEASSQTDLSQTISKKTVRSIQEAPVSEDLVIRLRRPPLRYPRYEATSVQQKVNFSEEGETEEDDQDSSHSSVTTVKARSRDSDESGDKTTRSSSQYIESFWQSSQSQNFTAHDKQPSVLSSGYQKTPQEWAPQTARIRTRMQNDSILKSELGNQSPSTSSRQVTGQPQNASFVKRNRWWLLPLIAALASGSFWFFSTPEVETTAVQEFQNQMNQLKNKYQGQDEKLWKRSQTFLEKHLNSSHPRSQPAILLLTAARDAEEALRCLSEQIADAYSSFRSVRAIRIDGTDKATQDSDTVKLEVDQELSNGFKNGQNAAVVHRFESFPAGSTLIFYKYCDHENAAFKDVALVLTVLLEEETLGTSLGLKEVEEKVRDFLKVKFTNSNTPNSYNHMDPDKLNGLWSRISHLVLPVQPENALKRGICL
# Left-right determination factor 2 (Homo sapiens), sequence (O00292 whole entry, looked up): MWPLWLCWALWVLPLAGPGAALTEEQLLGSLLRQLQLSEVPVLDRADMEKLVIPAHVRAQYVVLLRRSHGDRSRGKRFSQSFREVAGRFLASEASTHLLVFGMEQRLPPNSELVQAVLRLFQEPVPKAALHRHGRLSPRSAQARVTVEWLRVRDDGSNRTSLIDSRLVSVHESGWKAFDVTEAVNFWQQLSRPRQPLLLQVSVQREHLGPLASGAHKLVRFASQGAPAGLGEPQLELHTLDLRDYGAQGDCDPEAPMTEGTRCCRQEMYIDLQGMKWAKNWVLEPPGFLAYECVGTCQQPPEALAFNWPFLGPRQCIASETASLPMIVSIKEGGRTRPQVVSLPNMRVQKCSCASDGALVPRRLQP
# Albumin (Bos taurus), sequence (P02769 whole entry, looked up): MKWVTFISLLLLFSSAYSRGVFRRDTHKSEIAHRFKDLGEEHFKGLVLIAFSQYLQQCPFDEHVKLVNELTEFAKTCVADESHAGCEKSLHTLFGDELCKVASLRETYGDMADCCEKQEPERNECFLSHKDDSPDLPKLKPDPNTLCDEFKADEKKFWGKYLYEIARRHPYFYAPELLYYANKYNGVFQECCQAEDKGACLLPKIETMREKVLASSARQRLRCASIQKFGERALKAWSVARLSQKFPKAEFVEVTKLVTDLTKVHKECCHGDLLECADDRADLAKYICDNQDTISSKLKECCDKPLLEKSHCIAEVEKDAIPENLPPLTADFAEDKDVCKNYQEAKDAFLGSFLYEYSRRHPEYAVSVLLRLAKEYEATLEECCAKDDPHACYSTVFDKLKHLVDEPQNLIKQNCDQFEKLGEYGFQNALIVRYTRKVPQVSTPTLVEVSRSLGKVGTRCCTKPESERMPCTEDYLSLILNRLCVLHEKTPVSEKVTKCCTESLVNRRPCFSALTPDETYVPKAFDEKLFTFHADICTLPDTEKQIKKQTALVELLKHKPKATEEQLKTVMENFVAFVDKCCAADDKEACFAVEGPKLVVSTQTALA
# Alpha-bungarotoxin (Bungarus multicinctus), sequence (P60615 whole entry, looked up): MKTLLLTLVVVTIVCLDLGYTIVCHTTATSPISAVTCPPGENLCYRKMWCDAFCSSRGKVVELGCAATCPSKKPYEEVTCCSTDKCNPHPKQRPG
SMILES,composite z-score [1],z-score [2],composite z-score [3],composite z-score [4],composite z-score [5],composite z-score [6],composite z-score [7],composite z-score [8],composite z-score [9],composite z-score [10],composite z-score [11],composite Z-score [12],composite z-score [13],composite z-score [14],composite z-score [15],composite z-score [16],composite z-score [17],composite z-score [18],composite z-score [19],composite z-score [20]
COCCOC(=O)N1C(=O)[C@@]2(c3cc(C#CCC(C(=O)OC)C(=O)OC)ccc31)[C@H](c1ccc(OCCO)cc1)N1[C@H](c3ccccc3)[C@H](c3ccccc3)OC(=O)[C@H]1[C@@H]2C(=O)N1CCc2cc(OC)c(OC)cc2C1,1.42,-0.919,0.52,1.01,0.182,-0.072,0.123,0.353,1.05,1.68,0.688,-0.388 (inactive),0.0351,-0.106,0.256,1.48,-0.0051,1.06,0.378,1.11
[N-]=[N+]=Nc1ccccc1C[C@@]1(C(N)=O)N=C(c2ccc(OCCCO)cc2)O[C@@H]1c1ccccc1N=[N+]=[N-],1.03,-2.35,-0.0762,1.51,0.827,-0.132,0.0948,-0.722,1.01,1.09,1.01,0.127 (inactive),0.0059,0.0342,0.441,1.34,-0.0264,0.666,-0.359,0.716
C#Cc1cc2ccccc2oc1=O,-0.455,-3.88,-2.19,-1.07,-0.451,-0.187,0.541,-0.396,-0.402,-1.65,0.683,0.207 (inactive),-0.437,-0.126,0.637,0.688,0.216,0.343,-2.62,-0.486
[N-]=[N+]=NCc1ccccc1C[C@@]1(C(N)=O)N=C(c2ccc(OCCCO)cc2)O[C@@H]1c1ccccc1,1.43,-1.74,-1.41,1.85,0.989,-0.0417,-0.0035,-0.071,2.07,2.33,1.09,0.294 (inactive),0.0762,0.0341,0.693,2.83,0.368,1.3,-1.38,0.341
C=CC[C@@H](OC(=O)Nc1ccc(SC)cc1)c1ccc(O)c(F)c1,-0.148,0.56,-0.28,-0.818,-0.776,-0.0991,0.42,-0.036,0.958,0.26,-0.102,0.452 (inactive),-0.0647,-0.114,0.643,0.527,0.341,0.152,0.268,-0.0538
C=CC[C@]1(C(=O)N2CCCCC2)N=C(c2ccc(OCCCO)cc2)O[C@H]1c1ccccc1CN=[N+]=[N-],1.42,-2.64,0.264,1.7,0.204,0.0246,-0.138,-0.769,0.447,0.875,0.472,0.256 (inactive),0.405,-0.147,0.69,2.31,0.817,1.3,-0.406,1.1
COc1ccc(C(=O)Nc2ccc(CN3C(=O)[C@]4(O[C@H](CC(=O)N5Cc6ccccc6C[C@H]5CO)[C@@H]([Si](C)(C)c5ccc(OC)cc5)[C@@H]4C)c4ccccc43)cc2)cc1,1.33,-3.58,0.575,0.301,-0.376,-0.128,-0.232,-0.31,0.795,1.31,-0.254,-0.236 (inactive),-0.0377,-0.0995,0.151,1.1,0.0688,1.17,1.14,0.67
CC(C)N1C(=O)c2ccccc2[C@@H](C(=O)NCCN2CCOCC2)[C@@H]1c1ccc(CO)cc1,0.0391,-0.476,-2.07,-0.346,0.603,-0.256,-0.221,-0.321,-0.171,-1.25,0.466,1.62 (inactive),-0.313,-0.155,0.786,-0.735,-0.523,-1.21,-1.51,-0.538
C=CCC(OC(C)=O)[C@@H]1[C@@H](N(Cc2ccc(-c3cccc(C(F)(F)F)c3)o2)C(=O)c2ccc(-c3ccccc3)cc2)c2cc(OCCCO)ccc2N1C(=O)Cc1ccc2ccccc2c1 (stereo not given in full),-0.267,-1.09,-0.458,-0.248,0.277,-0.0981,0.0204,-0.144,-0.115,-0.153,-0.124,-0.274 (inactive),-0.149,-0.11,-0.177,0.453,-0.039,-0.421,-0.353,-0.0333
O=C1N(Cc2ccccc2)c2ccccc2C[C@]12N=C(c1ccc(OCCCO)cc1)O[C@@H]2c1ccccc1,0.732,-3.02,0.133,0.51,-0.249,-0.0179,-0.332,-0.356,-0.0883,0.743,0.185,0.109 (inactive),0.0203,-0.161,0.529,1.86,0.274,0.48,0.441,1.02
COc1ccc(CCNC(=O)[C@@]2(c3ccc([N+](=O)[O-])cc3)CC(=O)N(C3CCCCC3)[C@@H]2c2ccc(CO)cc2)cc1,0.91,-0.88,-0.197,0.36,0.323,-0.0341,-0.0886,-0.203,0.774,0.823,0.143,0.665 (inactive),0.245,0.0224,0.283,1.89,0.0344,1.16,-0.0865,0.952

# Source: PubChem BioAssay
